Screening data as filed in PubChem.
TGFb inhibitor: blocks TGF-b signaling; hit rate 1.2% among 410,000; Potency, µM (series often up to 46.1 µM), actives largely listed as inhibitors; AID 588855; HepG2 CAGA-GFP TGF-b/SMAD3 reporter, GFP fluorescence, 18 h; TGF-beta stimulated, 500 pg/mL final; also: nearly all actives have a fitted effect of over 65% in size
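Inhibition of TGF-beta-driven CAGA-GFP reporter expression in HEPG2 cells is measured by cellular GFP fluorescence after 18 h stimulation with 500 pg/mL recombinant TGF-beta in 1% FBS medium at 37 degrees C.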
HT1080 IDH1KD tx: toxicity to HT-1080 IDH1 knockdown cells (counter line); hit rate 2% among 360,000; HT-1080 IDH1 knockdown viability, ATP luminescence, 48 h; Potency, µM (doses to about 46.1 µM), hits mostly cytotoxic
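Viability of IDH1-knockdown HT-1080 fibrosarcoma cells was assessed by CellTiter-Glo after 48 h at 37 °C with titrated compound; concentration-effect curves were classified by fit quality and response size.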
HepG2 viability: counter-screen for TGF-b inhibitors: cytotoxicity in HepG2 cells; Potency, µM (top dose mostly 46.1 µM), actives largely listed as cytotoxic; HepG2 CAGA-GFP viability, ATP luminescence, 18 h; AID 588856; hit rate 0.76% among 410,000
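CellTiter-Glo luminescence gave cytotoxicity after 18 hours at 37 degrees C. The cells were HepG2 CAGA-GFP in 1% FBS DMEM, stimulated with 500 pg/mL TGF-beta after compound addition. %Activity was normalised to no-cell wells (complete cell-killing) and DMSO (no toxicity), and curves were fitted and classified.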
TDP1 cell noCPT: qHTS for Inhibitors of human tyrosyl-DNA phosphodiesterase 1 (TDP1): qHTS in cells in absence of CPT | DT40 Tdp1-/- hTDP1 cells, no CPT, ATP luminescence, 48 h | AID 686978, 2013 | Potency, µM (top dose mostly 46.2 µM), hits mostly inhibitors | hit rate 15% among 420,000; also: nearly all actives have a fitted effect of over 55% in size
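Chicken DT40 Tdp1-/- cells complemented with human TDP1, screened without camptothecin (DMSO vehicle only), 400 cells/well. Compounds pin-transferred, cells incubated at 37 °C for at least 48 hr. Growth read as ATP-dependent luminescence (CellTiter-Glo, 30 min at RT).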
HT1080-NT tox: kills 2HG-producing HT-1080-NT fibrosarcoma cells; HT-1080-NT fibrosarcoma viability, CellTiter-Glo ATP luminescence, 48 h; Potency, µM (titrated, usually from 46.1 µM), most hits filed as cytotoxic; hit rate 1.6% among 360,000; AID 686970;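 also: NT is the 2HG producing partner of a matched IDH1 knockdown line; nearly all actives have a fitted effect of over 55% in size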
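A 48-hour cytotoxicity screen used HT-1080-NT cells plated 2 hours before compound delivery. ATP-based CellTiter-Glo luminescence measured viability, normalized to DMSO and no-cell controls.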
DT40 TDP1 CPT: growth inhibition of DT40 Tdp1-/-;hTDP1 cells with camptothecin (screen for TDP1 inhibitors) | chicken DT40 Tdp1-/-;hTDP1 cells + 20 nM CPT, ATP luminescence, 48 h | AID 686979 | hit rate 12% among 420,000 | Potency, µM (titrated, usually from 46.2 µM), actives largely listed as inhibitors; also: nearly all actives have a fitted effect of over 55% in size
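Chicken DT40 Tdp1-/- cells stably complemented with human TDP1 were seeded at 400 cells/well in medium containing 20 nM camptothecin, exposed to pin-transferred compounds, and grown at 37 °C for at least 48 hr. Viability was read as ATP luminescence.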
Large screens that a line does not name were inactive; ! = repeats disagree. Compounds with a hit are over-represented: about 17% of the library has one in this group of screens. Calls follow the shape of the dose curve; as a rule, active = well fitted curve in the direction sought with a large enough effect; inconclusive = small, poorly fitted or top-dose-only effect, or another doubt; inactive = no such curve, though single readings can be large; an effect the other way counts as inactive or inconclusive.

Nc1nnc(CCN2CCCCC2)s1	none
CNC(=O)OCc1n(C)cc[n+]1C	none
CN(C)c1ccc(/C=C/C=C2/C(=O)NC(=O)N(c3ccccc3)C2=O)cc1	HT1080 IDH1KD tx 6.5µM, TDP1 cell noCPT 4.1µM, HT1080-NT tox 4.6µM, DT40 TDP1 CPT 2.9µM
COc1ccccc1Sc1ccccc1CC(C)N (configuration not stated)	TDP1 cell noCPT 18µM, DT40 TDP1 CPT 15µM
COc1ccc(OC)c(CC(C)N)c1 (configuration not stated)	none (no result: TGFb inhibitor, HT1080 IDH1KD tx, HepG2 viability, HT1080-NT tox)
Cn1cccc1/C=C1\C(=O)NC(=O)N(Cc2ccco2)C1=O	TDP1 cell noCPT inconclusive, DT40 TDP1 CPT 9.2µM
O=C(CCS(=O)(=O)c1ccc(Cl)cc1)Nc1cccc(S(=O)(=O)N2CCCCCC2)c1	TGFb inhibitor inconclusive, TDP1 cell noCPT inconclusive, DT40 TDP1 CPT inconclusive
CSCCC(c1nnnn1Cc1ccccc1)N1CCC(n2c(=O)[nH]c3ccccc32)CC1 (configuration not stated)	TGFb inhibitor inconclusive, HT1080 IDH1KD tx inconclusive, TDP1 cell noCPT 1.8µM, HT1080-NT tox inconclusive, DT40 TDP1 CPT 2.9µM
O=C(C1CCCN(Cc2ccc(Cl)cc2)C1)N1CCCCC1 (configuration not stated)	none
Cc1ccc(S(=O)(=O)N2CCCCC2)cc1NC(=O)Nc1ccc(Cl)cc1Cl	TGFb inhibitor inconclusive, TDP1 cell noCPT inconclusive, DT40 TDP1 CPT 2.6µM
O=C(COC(=O)Cc1ccccc1)Nc1cc(S(=O)(=O)N2CCCCC2)ccc1Cl	none
COc1cc(CC(C)N)c(OC)cc1Br (configuration not stated)	TDP1 cell noCPT 28µM, DT40 TDP1 CPT inconclusive (no result: TGFb inhibitor, HT1080 IDH1KD tx, HepG2 viability, HT1080-NT tox)
CC1(C)NC(=O)[C@H]2CCCN21	none
CCOC(=O)c1ccccc1OC(=O)NNc1ccccc1	HT1080 IDH1KD tx 12µM, HT1080-NT tox 5.8µM
CCC(=Nc1ccc(Cc2ccncc2)cc1)c1c(O)n(C)c(=O)n(C)c1=O	TDP1 cell noCPT 5µM, DT40 TDP1 CPT 5µM!
CCC(=Nc1ccc2c(c1)CCC2)c1c(O)n(-c2ccc(OC)cc2)c(=O)[nH]c1=O	TDP1 cell noCPT 15µM, DT40 TDP1 CPT 21µM
COC(=O)C1=C(c2ccc(F)cc2F)C[C@@H]2CC[C@H]1N2C(=O)NCc1ccco1	TGFb inhibitor inconclusive, TDP1 cell noCPT inconclusive
COc1ccc([C@H]2C[C@H](O)[C@@H](n3cc(COC(=O)c4ccccc4)nn3)CN2Cc2cccs2)cc1	TDP1 cell noCPT inconclusive
CCOc1ccc(Nc2c(S(=O)(=O)c3ccc(C)cc3)cnc3ccc(F)cc23)cc1	TDP1 cell noCPT inconclusive, DT40 TDP1 CPT inconclusive (no result: HT1080 IDH1KD tx, HT1080-NT tox)
COc1ccc(CCN)cc1	none (no result: TGFb inhibitor, HT1080 IDH1KD tx, HepG2 viability, HT1080-NT tox)
O=c1c2ccccc2sn1-c1ccc(Cl)cc1	TGFb inhibitor inconclusive, HT1080 IDH1KD tx inconclusive, TDP1 cell noCPT 1.8µM, HT1080-NT tox inconclusive, DT40 TDP1 CPT 2.1µM
COc1ccc(Oc2cc(NC(=O)c3nn(C)cc3[N+](=O)[O-])cc([N+](=O)[O-])c2)cc1	TGFb inhibitor 10µM, HT1080 IDH1KD tx 5.2µM, HepG2 viability 18µM, HT1080-NT tox 18µM
Cc1cccc(N2C(=O)CC(=O)NC2=O)c1	none
CC(C(=O)O)N(C(=O)c1ccccc1)c1ccc(F)c(Cl)c1 (configuration not stated)	none
O=C1NC(=O)C(CCc2ccncc2)(c2ccccc2)C(=O)N1	none
CC(C)CC1C(=O)N(Cc2cn(CC3CCCCC3)nn2)CCS(=O)(=O)N1Cc1ccc(-c2ccc(F)nc2)cc1 (configuration not stated)	TDP1 cell noCPT 18µM, DT40 TDP1 CPT 21µM
CCOc1ccc(-c2cc(C)[n+](CCN3CCOCC3)c(-c3ccc(OCC)cc3)c2)cc1	HT1080 IDH1KD tx inconclusive, TDP1 cell noCPT 1.3µM, DT40 TDP1 CPT 1.5µM
COc1ccc(-n2c(CN3CCOCC3)nc3ccccc3c2=O)c(OC)c1	TDP1 cell noCPT inconclusive, DT40 TDP1 CPT inconclusive
COc1ccccc1N1CCN(C(=O)CCCn2c(=S)[nH]c3ccccc3c2=O)CC1	TDP1 cell noCPT 5.2µM, DT40 TDP1 CPT 8.2µM
Cc1ccc(S(=O)(=O)c2nnn3c2nc(N2CCC(C(N)=O)CC2)c2cc(Cl)ccc23)cc1C	TDP1 cell noCPT 5.2µM, DT40 TDP1 CPT 21µM (no result: HT1080 IDH1KD tx, HT1080-NT tox)
O=C1NC(=O)N(Cc2ccco2)C(=O)/C1=C/C=C/c1ccco1	TGFb inhibitor 7.1µM, HT1080 IDH1KD tx 21µM, TDP1 cell noCPT 9.2µM, HT1080-NT tox 23µM, DT40 TDP1 CPT 7.3µM
CN(C)C(=O)On1c(-c2ccccc2)nc2ccc(Cl)cc21	TDP1 cell noCPT 29µM, DT40 TDP1 CPT inconclusive
COc1cc([C@@H]2c3cc4c(cc3[C@@H](O)C3COC(=O)C32)OCO4)cc(OC)c1O (some centres not stated)	none (no result: HT1080 IDH1KD tx, TDP1 cell noCPT, HT1080-NT tox, DT40 TDP1 CPT)
Cc1c(C(=O)Nc2ccc(Br)cc2F)oc2ccc(S(=O)(=O)N3CCCCC3)cc12	TDP1 cell noCPT inconclusive, DT40 TDP1 CPT inconclusive (no result: HT1080 IDH1KD tx, HT1080-NT tox)
Cc1ccsc1C(=O)C1CCCN(Cc2cc(C(C)C)n[nH]2)C1 (configuration not stated)	TDP1 cell noCPT inconclusive
O=c1[nH]c2ccccc2n1C1CCN(C(CCc2ccccc2)c2nnnn2Cc2ccccc2)CC1 (configuration not stated)	TGFb inhibitor inconclusive, HT1080 IDH1KD tx 6.5µM, TDP1 cell noCPT 2.6µM, HT1080-NT tox 7.3µM, DT40 TDP1 CPT 2.3µM
Nc1ccc(Cl)cc1N	DT40 TDP1 CPT inconclusive (no result: TGFb inhibitor, HT1080 IDH1KD tx, HepG2 viability, HT1080-NT tox)
CCOc1ccc(Nc2c(S(=O)(=O)c3ccc(C)cc3)cnc3ccccc23)cc1	TGFb inhibitor inconclusive, TDP1 cell noCPT inconclusive, DT40 TDP1 CPT 16µM (no result: HT1080 IDH1KD tx, HT1080-NT tox)
CCCc1nnc(NC(=O)CCC(=O)N2CCN(Cc3ccc(OC)c(F)c3)CC2)s1	TDP1 cell noCPT inconclusive, DT40 TDP1 CPT inconclusive
COc1cccc(CN2CCC(n3nccc3NC(=O)CCOc3ccccc3)CC2)c1O	DT40 TDP1 CPT inconclusive
CCCCn1c(O)c(C(CC)=Nc2ccc(C(=O)O)cc2)c(=O)[nH]c1=O	none
COc1cc(CC(C)N)c(OC)cc1I (configuration not stated)	TDP1 cell noCPT inconclusive
CC[N+](C)(CC)CCCOC(=O)C(O)(c1ccccc1)C1CCCCC1 (configuration not stated)	none
